The full data set covers some 7,900 targets. This sample favours those with a hit. About 0.6% of all pairs of compound and target were hits. A number with no mark means an inactive call.
What was measured:
Experiment in all cases: log2 fold change, soluble protein after heating vs DMSO (PISA); higher = thermal stabilisation; K562 cells, 10 uM, 30 min; active = over 0.2 and 3.5 SD of the protein, either way, in both replicates (recomputed)
erlotinib = compound: C#Cc1cccc(Nc2ncnc3cc(OCCOC)c(OCCOC)cc23)c1 [erlotinib]
Method in brief: (§1)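 For each measurement, 10 μM compound was applied for 30 min to K562 cells at 2×10^6 cells/mL. Aliquots were heated for 3 min across 48°C-58°C, pooled, and extracted in PBS with 0.5% NP-40 at 4°C; the supernatant after 21,000xg for 90 min was soluble protein. This was quantified by TMTpro 16plex LC-MS/MS with channel sums equalised, and thermal stability was reported relative to control samples from duplicates, on a log2 fold-change scale.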

[1] = compound: C/C(=N\NC(=O)C1=CC(=CC=C1)S(=O)(=O)N2CCOCC2)/C3=C(C=CC(=C3)Cl)O
Method in brief: as §1

[2] = compound: C1=CC(=C(C=C1Cl)C2=NC3=NC=CN=C3C(=N2)NC4=CC=NC=C4)F
Method in brief: as §1

[3] = compound: C1=CC(=CC=C1C2=NC3=C(N2)C=C(C=C3)C(=O)N)OC4=CC=C(C=C4)Cl
Method in brief: as §1

[4] = compound: C1=CC2=C(C=CC(=C2)/C=C\3/C(=O)NC(=NCC4=CC=CS4)S3)N=C1
Method in brief: as §1

[5] = compound: C1=CC2=NC=CN=C2C=C1/C=C/3\C(=O)NC(=O)S3
Method in brief: as §1

[6] = compound: C1=CC=C(C=C1)C2=NC(=C(N2)C3=CC=NC=C3)C4=CC(=C(C=C4)Cl)O
Method in brief: as §1

[7] = compound: C1=CC=C2C(=C1)C3=NNC4=CC=CC(=C43)C2=O
Method in brief: as §1

[8] = compound: C1CCN(C1)C(=O)NC2=CC=CC(=C2)NC3=NC=C(C(=N3)NCCC4=CN=CN4)Br
Method in brief: as §1

[9] = compound: C1CN(CCC1(CC2=CC=C(C=C2)Cl)N)C3=NC=NC4=C3C=CN4
Method in brief: as §1

Chain of UniProt Q9Y6K0 (Q9Y6K0 whole entry, looked up): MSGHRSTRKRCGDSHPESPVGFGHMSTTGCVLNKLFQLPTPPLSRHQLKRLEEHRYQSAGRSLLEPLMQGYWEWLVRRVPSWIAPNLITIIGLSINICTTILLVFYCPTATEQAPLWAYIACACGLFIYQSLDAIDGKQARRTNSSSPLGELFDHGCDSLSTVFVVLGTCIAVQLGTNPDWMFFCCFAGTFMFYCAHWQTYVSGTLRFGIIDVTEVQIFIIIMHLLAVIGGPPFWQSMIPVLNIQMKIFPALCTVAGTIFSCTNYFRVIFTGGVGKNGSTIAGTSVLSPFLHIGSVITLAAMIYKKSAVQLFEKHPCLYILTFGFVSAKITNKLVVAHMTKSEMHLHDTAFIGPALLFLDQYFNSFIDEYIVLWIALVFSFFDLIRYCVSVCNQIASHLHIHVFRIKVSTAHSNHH
Chain of UniProt O75976 (O75976 whole entry, looked up): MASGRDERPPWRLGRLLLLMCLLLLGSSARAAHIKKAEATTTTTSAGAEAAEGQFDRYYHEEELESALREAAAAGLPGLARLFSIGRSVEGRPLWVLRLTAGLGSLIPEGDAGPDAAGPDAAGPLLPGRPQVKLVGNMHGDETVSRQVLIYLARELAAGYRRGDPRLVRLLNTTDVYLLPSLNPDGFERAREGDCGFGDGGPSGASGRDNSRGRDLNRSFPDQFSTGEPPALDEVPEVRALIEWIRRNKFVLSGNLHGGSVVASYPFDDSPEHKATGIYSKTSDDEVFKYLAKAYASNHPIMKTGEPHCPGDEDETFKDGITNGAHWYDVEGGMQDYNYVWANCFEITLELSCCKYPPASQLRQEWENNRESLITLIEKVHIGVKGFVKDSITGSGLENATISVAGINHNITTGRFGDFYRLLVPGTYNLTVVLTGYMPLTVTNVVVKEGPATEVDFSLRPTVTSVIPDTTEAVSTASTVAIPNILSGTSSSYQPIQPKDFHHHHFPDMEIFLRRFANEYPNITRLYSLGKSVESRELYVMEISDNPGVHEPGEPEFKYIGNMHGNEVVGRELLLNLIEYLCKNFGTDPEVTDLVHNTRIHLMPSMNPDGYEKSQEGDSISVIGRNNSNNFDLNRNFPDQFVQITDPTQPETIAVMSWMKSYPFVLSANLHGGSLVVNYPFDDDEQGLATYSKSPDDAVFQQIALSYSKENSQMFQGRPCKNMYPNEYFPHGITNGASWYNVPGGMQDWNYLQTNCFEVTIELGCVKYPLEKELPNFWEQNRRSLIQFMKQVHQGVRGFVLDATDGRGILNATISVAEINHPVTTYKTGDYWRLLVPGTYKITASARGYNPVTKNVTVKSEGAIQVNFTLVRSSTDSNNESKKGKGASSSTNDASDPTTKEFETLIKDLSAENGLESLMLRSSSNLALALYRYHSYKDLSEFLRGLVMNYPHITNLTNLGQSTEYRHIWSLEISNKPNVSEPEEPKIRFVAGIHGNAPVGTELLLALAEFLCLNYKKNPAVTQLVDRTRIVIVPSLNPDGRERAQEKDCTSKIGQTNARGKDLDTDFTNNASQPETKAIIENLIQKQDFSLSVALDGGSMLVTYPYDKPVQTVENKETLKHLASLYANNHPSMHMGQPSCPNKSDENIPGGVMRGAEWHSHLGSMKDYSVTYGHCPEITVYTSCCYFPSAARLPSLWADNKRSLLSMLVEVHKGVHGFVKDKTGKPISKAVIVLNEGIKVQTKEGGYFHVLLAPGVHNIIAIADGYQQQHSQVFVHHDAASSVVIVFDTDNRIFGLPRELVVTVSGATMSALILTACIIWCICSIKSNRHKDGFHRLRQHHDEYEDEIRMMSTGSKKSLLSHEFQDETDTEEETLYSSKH
Chain of UniProt P21127 (P21127 whole entry, looked up): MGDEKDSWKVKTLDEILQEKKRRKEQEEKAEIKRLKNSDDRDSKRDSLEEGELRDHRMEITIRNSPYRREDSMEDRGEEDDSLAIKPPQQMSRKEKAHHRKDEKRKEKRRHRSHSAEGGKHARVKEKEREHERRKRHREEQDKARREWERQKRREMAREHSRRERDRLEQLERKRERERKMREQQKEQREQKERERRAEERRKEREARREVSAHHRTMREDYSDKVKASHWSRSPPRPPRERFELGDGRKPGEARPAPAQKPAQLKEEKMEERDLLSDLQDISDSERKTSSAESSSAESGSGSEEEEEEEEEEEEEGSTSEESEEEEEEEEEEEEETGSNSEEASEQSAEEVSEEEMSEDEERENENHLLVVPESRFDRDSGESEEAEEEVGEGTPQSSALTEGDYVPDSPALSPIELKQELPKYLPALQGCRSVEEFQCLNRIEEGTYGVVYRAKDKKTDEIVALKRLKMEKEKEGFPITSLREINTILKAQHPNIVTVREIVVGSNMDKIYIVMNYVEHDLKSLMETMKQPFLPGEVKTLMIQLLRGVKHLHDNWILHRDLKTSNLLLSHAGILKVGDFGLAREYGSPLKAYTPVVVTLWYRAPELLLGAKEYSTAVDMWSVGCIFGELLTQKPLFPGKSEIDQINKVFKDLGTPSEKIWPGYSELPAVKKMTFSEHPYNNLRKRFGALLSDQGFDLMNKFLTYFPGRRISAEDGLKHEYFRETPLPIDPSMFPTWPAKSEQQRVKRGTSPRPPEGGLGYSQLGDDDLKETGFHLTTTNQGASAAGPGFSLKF
Chain of UniProt P20674 (P20674 whole entry, looked up): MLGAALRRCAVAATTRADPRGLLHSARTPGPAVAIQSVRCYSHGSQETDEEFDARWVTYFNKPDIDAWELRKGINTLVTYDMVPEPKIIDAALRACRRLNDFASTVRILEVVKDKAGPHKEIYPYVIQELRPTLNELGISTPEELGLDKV
Chain of UniProt Q8IWY9 (Q8IWY9 whole entry, looked up): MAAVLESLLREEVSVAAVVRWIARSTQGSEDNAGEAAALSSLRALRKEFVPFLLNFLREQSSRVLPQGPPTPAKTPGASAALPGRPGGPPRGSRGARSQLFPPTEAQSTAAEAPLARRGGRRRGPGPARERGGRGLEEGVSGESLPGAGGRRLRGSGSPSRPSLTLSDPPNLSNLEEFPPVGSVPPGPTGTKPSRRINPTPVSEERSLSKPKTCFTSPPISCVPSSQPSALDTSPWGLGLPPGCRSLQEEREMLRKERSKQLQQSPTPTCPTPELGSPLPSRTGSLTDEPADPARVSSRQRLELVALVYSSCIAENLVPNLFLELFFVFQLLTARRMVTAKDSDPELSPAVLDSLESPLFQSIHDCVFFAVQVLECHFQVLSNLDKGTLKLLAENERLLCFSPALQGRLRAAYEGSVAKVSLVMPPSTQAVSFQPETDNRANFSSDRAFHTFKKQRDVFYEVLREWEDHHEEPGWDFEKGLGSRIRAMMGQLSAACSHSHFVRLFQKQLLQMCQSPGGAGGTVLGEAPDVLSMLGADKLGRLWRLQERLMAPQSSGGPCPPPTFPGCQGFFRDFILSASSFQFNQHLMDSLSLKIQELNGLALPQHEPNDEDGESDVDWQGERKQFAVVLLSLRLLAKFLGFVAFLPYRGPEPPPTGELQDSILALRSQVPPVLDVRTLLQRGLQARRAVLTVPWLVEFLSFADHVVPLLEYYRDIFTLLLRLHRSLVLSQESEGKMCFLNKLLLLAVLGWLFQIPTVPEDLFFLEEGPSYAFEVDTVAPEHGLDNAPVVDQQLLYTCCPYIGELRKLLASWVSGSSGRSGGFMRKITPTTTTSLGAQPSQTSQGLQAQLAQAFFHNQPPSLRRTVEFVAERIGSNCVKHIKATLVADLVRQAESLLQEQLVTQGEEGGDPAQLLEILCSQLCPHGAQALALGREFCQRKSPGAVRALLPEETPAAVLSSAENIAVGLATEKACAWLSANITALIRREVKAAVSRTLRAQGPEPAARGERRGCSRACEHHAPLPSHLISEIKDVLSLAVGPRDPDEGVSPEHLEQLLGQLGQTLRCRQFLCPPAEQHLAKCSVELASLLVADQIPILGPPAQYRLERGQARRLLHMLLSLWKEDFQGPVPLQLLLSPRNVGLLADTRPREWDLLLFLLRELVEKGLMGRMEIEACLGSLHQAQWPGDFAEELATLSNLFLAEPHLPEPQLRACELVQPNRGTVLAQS
Chain of UniProt Q96G23 (Q96G23 whole entry, looked up): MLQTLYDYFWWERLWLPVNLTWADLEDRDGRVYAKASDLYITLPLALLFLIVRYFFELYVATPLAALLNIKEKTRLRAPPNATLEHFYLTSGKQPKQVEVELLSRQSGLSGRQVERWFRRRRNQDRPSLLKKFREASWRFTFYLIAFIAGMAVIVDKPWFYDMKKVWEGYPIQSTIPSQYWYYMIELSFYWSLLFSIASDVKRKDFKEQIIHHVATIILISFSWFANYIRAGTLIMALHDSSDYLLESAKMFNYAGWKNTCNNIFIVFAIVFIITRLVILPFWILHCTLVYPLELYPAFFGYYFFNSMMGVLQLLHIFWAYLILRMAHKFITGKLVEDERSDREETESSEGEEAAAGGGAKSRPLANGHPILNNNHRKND
Chain of UniProt O75909 (O75909 whole entry, looked up): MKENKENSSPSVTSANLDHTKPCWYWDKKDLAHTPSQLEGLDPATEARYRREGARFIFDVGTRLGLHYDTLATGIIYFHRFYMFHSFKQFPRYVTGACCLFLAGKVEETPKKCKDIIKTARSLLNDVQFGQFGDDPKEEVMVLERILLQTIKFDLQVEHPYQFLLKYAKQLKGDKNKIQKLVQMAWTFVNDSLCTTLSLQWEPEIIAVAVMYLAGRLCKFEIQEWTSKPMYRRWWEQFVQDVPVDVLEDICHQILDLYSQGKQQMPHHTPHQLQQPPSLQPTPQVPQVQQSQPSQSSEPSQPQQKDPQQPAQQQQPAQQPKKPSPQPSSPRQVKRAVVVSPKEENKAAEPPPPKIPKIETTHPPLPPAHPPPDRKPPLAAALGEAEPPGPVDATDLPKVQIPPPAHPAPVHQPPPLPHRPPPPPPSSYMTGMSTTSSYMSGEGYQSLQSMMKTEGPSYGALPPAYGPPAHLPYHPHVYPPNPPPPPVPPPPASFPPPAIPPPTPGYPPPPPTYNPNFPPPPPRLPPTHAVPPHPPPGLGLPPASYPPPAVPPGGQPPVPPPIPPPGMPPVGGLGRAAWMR
Chain of UniProt P15954 (P15954 whole entry, looked up): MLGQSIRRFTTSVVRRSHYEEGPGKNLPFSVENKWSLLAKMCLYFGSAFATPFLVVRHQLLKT

Row | Target | log2 fold change (erlotinib) | log2 fold change [1] | log2 fold change [2] | log2 fold change [3] | log2 fold change [4] | log2 fold change [5] | log2 fold change [6] | log2 fold change [7] | log2 fold change [8] | log2 fold change [9]
1 | CASTOR2 (UniProt A6NHX0) | -0.026 | 0.117 | 0.013 | 0.018 | -0.031 | 0.017 | 0.029 | -0.017 | -0.065 | -0.002
2 | CNDP2 (UniProt Q96KP4) | 0.035 | -0.099 | 0.058 | 0.022 | 0.091 | -0.024 | 0.064 | 0.058 | 0.023 | 0.072
3 | CEMIP2 (UniProt Q9UHN6) | 0.076 | 0.018 | -0.042 | 0.001 | 0.087 | 0.029 | -0.071 | -0.066 | 0.084 | 0.041
4 | COX7C (UniProt P15954) | -0.006 | 0.134 | 0.209 | 0.154 | -0.174 | 0.073 | 0.08 | 0.27 | -0.003 | 0.047
5 | CNOT1 (UniProt A5YKK6) | 0.013 | 0.102 | -0.003 | -0.007 | 0.035 | 0.001 | 0.014 | -0.004 | -0.009 | -0.008
6 | CDAN1 (UniProt Q8IWY9) | -0.031 | 0.048 | -0.171 | -0.011 | 0.039 | 0.066 | 0.019 | -0.057 | 0.109 | 0.03
7 | CIZ1 (UniProt Q9ULV3) | 0.002 | 0.024 | 0.032 | 0.069 | 0.009 | 0.083 | -0.092 | -0.085 | 0.034 | -0.016
8 | CA8 (UniProt P35219) | -0.045 | 0.051 | 0.092 | -0.017 | 0.054 | 0.019 | 0.118 | -0.02 | -0.054 | 0.011
9 | COMMD2 (UniProt Q86X83) | 0.114 | 0.049 | -0.053 | 0.085 | 0.091 | -0.02 | -0.017 | 0.058 | 0.071 | -0.119
10 | CBX5 (UniProt P45973) | -0.018 | 0.08 | 0 | 0.043 | 0.111 | 0.025 | 0.003 | -0.028 | -0.002 | -0.015
11 | CSNK2A2 (UniProt P19784) | -0.053 | -0.08 | 0.046 | -0.006 | 0.22 (active) | 0.591 (active) | -0.038 | 0.185 | 0.034 | -0.047
12 | CETN2 (UniProt P41208) | 0.121 | -0.015 | -0.002 | 0.017 | -0.058 | 0.03 | -0.058 | -0.113 | 0.039 | 0.049
13 | CERS2 (UniProt Q96G23) | 0.032 | 0.001 | 0.013 | 0.007 | 0.004 | 0.033 | 0.01 | -0.025 | 0.074 | 0.087
14 | CLSPN (UniProt Q9HAW4) | -0.09 | -0.022 | -0.024 | 0.02 | -0.035 | 0.032 | -0.062 | -0.027 | -0.083 | 0.033
15 | CPD (UniProt O75976) | -0.025 | -0.08 | 0.009 | 0.028 | 0.055 | 0.011 | -0.007 | -0.041 | -0.045 | 0.008
16 | CDK5RAP3 isoform 4 (UniProt Q96JB5) | 0.089 | 0.027 | 0.042 | -0.017 | 0.01 | 0.023 | 0.033 | 0.041 | -0.003 | -0.068
17 | CHD4 isoform 2 (UniProt Q14839) | 0.042 | 0.103 | -0.011 | -0.007 | 0.029 | 0.034 | 0.044 | -0.08 | -0.047 | -0.1
18 | COX5A (UniProt P20674) | -0.005 | -0.05 | 0.104 | 0.052 | 0.045 | 0.016 | 0.183 | 0.051 | -0.026 | -0.081
19 | CPSF6 isoform 2 (UniProt Q16630) | 0.023 | 0.079 | -0.072 | 0.122 | -0.04 | -0.026 | -0.002 | -0.016 | -0.021 | -0.135
20 | CCND3 (UniProt P30281) | -0.028 | -0.025 | -0.081 | 0.036 | 0.143 | 0.289 | 0.047 | -0.001 | 0.09 | -0.043
21 | CDK16 isoform 2 (UniProt Q00536) | -0.072 | -0.025 | -0.023 | -0.07 | 0.043 | -0.016 | -0.024 | 0.121 | 0.139 | -0.029
22 | CCNK isoform 4 (UniProt O75909) | 0.079 | 0.006 | -0.138 | -0.016 | -0.126 | -0.013 | -0.068 | -0.077 | 0.047 | -0.126
23 | CDC42BPB (UniProt Q9Y5S2) | -0.005 | 0.221 | -0.071 | 0.069 | -0.047 | 0.027 | -0.024 | 0.04 | 0.017 | -0.221
24 | CDC42EP1 (UniProt Q00587) | 0.09 | 0.063 | 0.006 | 0.115 | 0.136 | -0.011 | -0.005 | -0.086 | -0.133 | -0.001
25 | CASP8 isoform 9 (UniProt Q14790) | -0.008 | 0.056 | -0.055 | -0.023 | 0.021 | 0.052 | -0.078 | 0.104 | -0.051 | -0.014
26 | CEPT1 (UniProt Q9Y6K0) | 0.099 | 0.034 | 0.016 | 0.107 | 0.037 | 0.047 | 0.011 | 0.071 | 0.007 | -0.074
27 | C4A (UniProt P0C0L4) | -0.117 | -0.05 | 0.024 | 0.078 | 0.12 | -0.032 | 0.002 | -0.132 | 0.072 | 0.104
28 | CDK11B (UniProt P21127) | 0.044 | 0.006 | -0.139 | 0.063 | 0.035 | -0.033 | -0.042 | -0.049 | -0.033 | -0.058
29 | C9orf64 (UniProt Q5T6V5) | 0.046 | 0.142 | 0.009 | 0.065 | 0.117 | 0.017 | 0.054 | -0.037 | -0.001 | -0.039
